Measured values taken from the supplement of paper PMC3545927.
The list shows a part of the results. The true hit rate is not given.

Target: furin, P09958
Assay: furin cleavage Z-score vs untreated control; higher = more cleavage, active = 3.5 or more, inactive = 1 or less, 8 variable residues between constant flanks
Outline: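 Purified furin digested bead-held 8-mer peptide–cDNA fusions at 1:10 enzyme:substrate in 0.01 ml of 50 mM HEPES pH 7.5 with CaCl2 and NaCl for 7.5, 15 or 30 min. The cleavage Z-score compares sequencing counts of released DNA with furin-free reactions on a log scale, with lowess adjustment and median absolute deviation scaling.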

Sequence of furin, P09958 (P09958 whole entry): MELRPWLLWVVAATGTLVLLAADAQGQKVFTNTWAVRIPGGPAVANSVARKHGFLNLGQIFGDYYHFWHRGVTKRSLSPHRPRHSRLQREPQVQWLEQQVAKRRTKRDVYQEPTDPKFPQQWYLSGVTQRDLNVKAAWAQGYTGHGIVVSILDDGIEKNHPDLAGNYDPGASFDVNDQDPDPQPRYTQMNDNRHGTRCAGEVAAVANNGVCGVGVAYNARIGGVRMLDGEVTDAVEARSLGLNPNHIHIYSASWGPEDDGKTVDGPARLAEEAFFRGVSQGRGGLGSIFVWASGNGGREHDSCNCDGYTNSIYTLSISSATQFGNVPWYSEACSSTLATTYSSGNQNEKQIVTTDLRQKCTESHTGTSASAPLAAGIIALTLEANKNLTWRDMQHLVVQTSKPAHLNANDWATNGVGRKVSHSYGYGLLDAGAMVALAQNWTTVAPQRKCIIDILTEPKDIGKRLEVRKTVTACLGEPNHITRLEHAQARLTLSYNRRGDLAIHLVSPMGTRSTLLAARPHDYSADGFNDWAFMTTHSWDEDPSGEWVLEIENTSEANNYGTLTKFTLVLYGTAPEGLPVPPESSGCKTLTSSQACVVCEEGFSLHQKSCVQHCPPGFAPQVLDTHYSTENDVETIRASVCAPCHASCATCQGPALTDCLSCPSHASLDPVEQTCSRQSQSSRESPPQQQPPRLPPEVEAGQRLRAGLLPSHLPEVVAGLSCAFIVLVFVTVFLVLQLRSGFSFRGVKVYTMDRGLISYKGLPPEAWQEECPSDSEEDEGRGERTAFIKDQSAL

Row | Sequence | furin cleavage Z-score (7.5 min) | furin cleavage Z-score (15 min) | furin cleavage Z-score (30 min)
1 | CAVVCCWMSYAGNASASA [HC107] | -0.895 (inactive) | 0.873 (inactive) | -1.73 (inactive)
2 | CASQPCSAHLAGNASASA [HC2502] | -0.0566 (inactive) | 0.435 (inactive) | 0.0846 (inactive)
3 | CARHYKSASPAGNASASA [FS-1718] | -1.62 (inactive) | -1.27 (inactive) | -1.9 (inactive)
4 | CARARRGGGSAGNASASA [FS-2645] | -0.34 (inactive) | -0.574 (inactive) | 0.0356 (inactive)
5 | CARARRDHFSAGNASASA [FS-2642] | 1.38 | 1.33 | 3.76 (active)
6 | CARARRDAGPAGNASASA [FS-3150] | 10.1 (active) | 11.6 (active) | 7.77 (active)
7 | CARARRGPSPAGNASASA [FS-2131] | -1.25 (inactive) | -0.123 (inactive) | -0.828 (inactive)
8 | CARARRSASPAGNASASA [FS-2481] | 8.11 (active) | 8.29 (active) | 5.23 (active)
9 | CARARRGLRGAGNASASA [FS-1817] | 1.71 | 0.637 (inactive) | 3.32
10 | CARARRGTSGAGNASASA [FS-2646] | 3.84 (active) | 5.25 (active) | 5.55 (active)
11 | CANTPCSAHLAGNASASA [HC2481] | -0.479 (inactive) | -0.245 (inactive) | 0.352 (inactive)
12 | CAMEECSWHLAGNASASA [HC1728] | -0.727 (inactive) | 1.63 | 1.16
13 | CAGNASRCWVAGNASASA [HC277] | -0.19 (inactive) | 0.165 (inactive) | -0.828 (inactive)
14 | CARARRGVEVAGNASASA [FS-2647] | 4.52 (active) | 5.87 (active) | 6.09 (active)
15 | CAQLPCEPEPAGNASASA [HC1240] | 0.775 (inactive) | -0.524 (inactive) | -0.783 (inactive)
16 | CAFFSVLIARAGNASASA [HC1585] | -2.48 (inactive) | -0.777 (inactive) | -0.815 (inactive)
17 | CAYLLPRRGPAGNASASA [HC178] | -0.496 (inactive) | -0.768 (inactive) | -0.313 (inactive)
18 | CAHLSRRRRNAGNASASA [FS-1007] | 11.1 (active) | 9.66 (active) | 7.89 (active)
19 | CAYLLRRRRNAGNASASA [FS-1620] | 5.7 (active) | 4.73 (active) | 3.09
20 | CAECTTPCSGAGNASASA [HC1144] | -0.495 (inactive) | -0.922 (inactive) | -0.582 (inactive)
21 | CAKSVRKRRVAGNASASA [FS-603] | 10.7 (active) | 11.6 (active) | 9.56 (active)
22 | CAITSCSSNVAGNASASA [HC1552] | 0.153 (inactive) | 0.128 (inactive) | 0.563 (inactive)

Row | Sequence | furin cleavage Z-score (7.5 min) | furin cleavage Z-score (15 min) | furin cleavage Z-score (30 min)
23 | CAEVVTSTRVAGNASASA [HC2233] | -0.495 (inactive) | 0.515 (inactive) | -0.63 (inactive)
24 | CALSARRFRVAGNASASA [FS-1371] | 0.442 (inactive) | -0.766 (inactive) | 0.226 (inactive)
25 | CAATSRKRRVAGNASASA [FS-1311] | 7.4 (active) | 11 (active) | 9.97 (active)
26 | CAAIIPDREVAGNASASA [HC1007] | -0.132 (inactive) | -0.083 (inactive) | -0.0846 (inactive)
27 | CAAIGRSRRVAGNASASA [FS-114] | 2.54 | 1.95 | 4.65 (active)
28 | CARSVRKVIVAGNASASA [FS-3099] | 0.811 (inactive) | -1.26 (inactive) | 0.845 (inactive)
29 | CADDDKIVGGAGNASASA [EK7] | -1.75 (inactive) | -1.15 (inactive) | -0.908 (inactive)
30 | CASTGFTKVCAGNASASA [HC439] | 0.727 (inactive) | -0.241 (inactive) | 0.58 (inactive)
31 | CAPISYANGSAGNASASA [HC396] | 0.358 (inactive) | -0.237 (inactive) | 0.768 (inactive)
32 | CACEECSQHLAGNASASA [HC1680] | -0.324 (inactive) | -2.23 (inactive) | -0.379 (inactive)
33 | CALNRRRRREAGNASASA [FS-355] | 12.7 (active) | 12.9 (active) | 8.21 (active)
34 | CARFYRSRKKAGNASASA [FS-1707] | 0.676 (inactive) | 1.31 | 0.114 (inactive)
35 | CARDARRLKEAGNASASA [FS-2900] | 0.375 (inactive) | -1.38 (inactive) | -0.471 (inactive)
36 | CAVSAEEYVEAGNASASA [HC1203] | -1.9 (inactive) | 0.0508 (inactive) | 0.782 (inactive)
37 | CALHGRRRREAGNASASA [FS-456] | 12.8 (active) | 11.9 (active) | 10.7 (active)
38 | CAVFARHLREAGNASASA [FS-921] | 5.03 (active) | 6.28 (active) | 4.54 (active)
39 | CARRNRRRREAGNASASA [FS-494] | 12 (active) | 13.6 (active) | 9.7 (active)
40 | CACCTTPCSGAGNASASA [HC1960] | -1.19 (inactive) | -0.424 (inactive) | -0.858 (inactive)
41 | CAWCLWWLQYAGNASASA [HC581] | -0.105 (inactive) | -0.224 (inactive) | -0.828 (inactive)
42 | CAWFGCTWMNAGNASASA [HC435] | -0.725 (inactive) | 1.68 | 1.37
43 | CATDFDQGWGAGNASASA [HC392] | -0.591 (inactive) | -2.3 (inactive) | -1.94 (inactive)
